According to ChEMBL document CHEMBL3433997, “St. Jude Leishmania screening dataset” (2016):

The compounds below were run against Solute carrier family 2, facilitated glucose transporter member 1 (Homo sapiens) (UniProt P11166) (assay: ST_JUDE_LEISH: Cytotoxicity at 2uM final concentration against transgenic Leishmania Mexicana promastigotes LmGLUT1 that are glucose transport deficient and complemented with the human glucose transporter GLUT1. Activity is measured by DNA content using SYBR green in vitro).
Solute carrier family 2, facilitated glucose transporter member 1 (Homo sapiens), sequence (P11166 whole entry): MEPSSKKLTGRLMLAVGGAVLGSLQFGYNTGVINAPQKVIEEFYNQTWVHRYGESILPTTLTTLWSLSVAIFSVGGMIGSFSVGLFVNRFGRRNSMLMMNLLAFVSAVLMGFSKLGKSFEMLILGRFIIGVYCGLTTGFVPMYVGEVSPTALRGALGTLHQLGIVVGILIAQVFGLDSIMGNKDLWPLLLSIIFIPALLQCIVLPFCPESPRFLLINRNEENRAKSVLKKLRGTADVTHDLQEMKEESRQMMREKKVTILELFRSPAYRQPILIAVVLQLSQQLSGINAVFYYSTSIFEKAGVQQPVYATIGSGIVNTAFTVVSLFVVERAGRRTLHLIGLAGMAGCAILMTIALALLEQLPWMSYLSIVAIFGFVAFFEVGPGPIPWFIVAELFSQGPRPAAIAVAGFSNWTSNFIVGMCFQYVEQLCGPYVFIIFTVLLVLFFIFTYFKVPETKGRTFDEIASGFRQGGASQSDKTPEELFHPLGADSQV
Type: functional

Question: How did the inhibition turn out when `Cc1cc(NC(=O)Nc2ccc3nccc(N4CCN(C)CC4)c3c2)ccc1Br` was run?
Answer: -0.1%

Question: With `Cc1[nH]c(C)c(-c2ccc(-c3ccc(OC(F)(F)F)cc3)nc2)c(=O)c1Cl` as the compound, how does the inhibition read?
Answer: -0.94%

Question: Which inhibition does the source give for `CC(C)N1CCC(N(Cc2ccc(-c3ccc(C(F)(F)F)cc3)cc2)C(=O)Cn2c(SCc3cccc(F)c3F)cc(=O)c3c2CCC3)CC1` here?
Answer: 4.88%

Question: With `CC(C)(C)OC(=O)NCCc1cccc(-c2c[nH]c3ncc(-c4cccc(NS(C)(=O)=O)c4)cc23)c1` as the compound, how does the inhibition read?
Answer: -0.22%

Question: How did the inhibition turn out when `Cc1cccc2nc(-c3ccc(-c4ccc(CNCCNC(=O)c5ccnn5C)cc4)cc3)[nH]c12` was run?
Answer: -0.55%

Question: `COc1ccc(Cc2c(C)nc3nc(N)nc(N)c3c2C)cc1OC` was tested. Which inhibition did it give?
Answer: 13.6%

Question: With `NC(CC1CC(=O)N1CC(=O)O)C(=O)O` (stereo not given) as the compound, how does the inhibition read?
Answer: 8.57%

Question: How did the inhibition turn out when `O=C(/C=C/c1ccc(Cl)c(Cl)c1)NCCCCCN1CCC(NC(=O)Nc2ccc(Cl)cc2F)CC1` was run?
Answer: 2.9%

Question: With `CCN(CC)CCN(Cc1ccc(-c2ccc(C(F)(F)F)cc2)cc1)C(=O)Cn1cc(CCCCc2cccc(F)c2F)c(=O)c2ccccc21` as the compound, how does the inhibition read?
Answer: 7.95%

Question: How did the inhibition turn out when `NC(=O)c1cccc(C(=O)Nc2cccc(-c3ccc(-c4nc5ccccc5[nH]4)s3)c2)c1` was run?
Answer: 1.49%

Question: `COc1cc(Nc2ccnc3ccc(C(F)(F)F)cc23)cc(OC)c1OC` was tested. Which inhibition did it give?
Answer: 18.2%

Question: How did the inhibition turn out when `COc1cc(-c2cc(-c3ccc(OCCN(C)C)cc3)[nH]c2-c2ccncc2)ccc1Cl` was run?
Answer: 0.75%

Question: `O=S(=O)(c1cccc(C(F)(F)F)c1)N1CCC(CO)(Cc2cccc(C(F)(F)F)c2)CC1` was tested. Which inhibition did it give?
Answer: 9.13%

Question: For `FC(F)(F)c1cccc(C=NNc2nc3ccccc3[nH]2)c1`, which inhibition is on record?
Answer: 10.7%

Question: For `COC(=O)C(=O)c1c(-c2ccccc2)c(-c2ccc(OC)c(OC)c2)c2c3cc(OC)c(OC)cc3ccn12`, which inhibition is on record?
Answer: 13.2%

Question: `CN(C)CCOc1cc(O)c2c(c1)OC(C)(C)C=C2c1cccs1` was tested. Which inhibition did it give?
Answer: -0.97%

Question: For `CCOc1ccc(-c2nonc2NC(=O)c2ccccc2)cc1OCC`, which inhibition is on record?
Answer: 4.72%

Question: With `CCNc1cc(C(=O)N[C@@H](Cc2ccccc2)[C@H](O)CNC2(CC)CC2)cc(N2CCCCS2(=O)=O)c1` as the compound, how does the inhibition read?
Answer: -3.85%

Question: Which inhibition does the source give for `CC(C)c1ccc(NC(=O)c2ccc(C(=O)NC3CCN(Cc4ccccc4)CC3)cc2)cc1` here?
Answer: 1.09%

Question: For `COc1ccc2[nH]cc(C3CCN(CCCCNC(=O)c4ccc(NC(=O)c5ccc(Cl)cc5)cc4)CC3)c2c1`, which inhibition is on record?
Answer: 4.59%

Question: How did the inhibition turn out when `CN1CCN(c2ccnc3ccc(NC(=O)Nc4cccc5ccccc45)cc23)CC1` was run?
Answer: 1.43%

Question: For `O=C(/C=C/c1ccc(-c2ccccc2)cc1)NCCCCCN1CCC(c2c[nH]c3ccccc23)CC1`, which inhibition is on record?
Answer: 0.3%

Question: For `CCOC(=O)C(NC(=O)c1ccc([N+](=O)[O-])o1)C(C)C` (stereo not given), which inhibition is on record?
Answer: -1.7%

Question: `O=[N+]([O-])c1cccc(NC(=S)N2CCCN(Cc3ccc(F)cc3F)CC2)c1` was tested. Which inhibition did it give?
Answer: 0.91%

Question: For `CC(C)(C)OC(=O)N[C@@H](CS(=O)(=O)CCNC(=N)COCc1ccccc1)C(=O)OC(C)(C)C`, which inhibition is on record?
Answer: 7.09%

Question: How did the inhibition turn out when `CN(C)CCNCc1ccc(-c2cccc(-c3nc4ccccc4[nH]3)c2)cc1` was run?
Answer: 10.5%

Question: How did the inhibition turn out when `O=C(CSc1ccccn1)Nc1c(F)cccc1F` was run?
Answer: 3.81%

Question: Which inhibition does the source give for `O=C(/C=C/c1ccc(Cl)c(Cl)c1)NCCCCN1CCCN(C(=O)Nc2ccc(C(F)(F)F)cc2)CC1` here?
Answer: 3.18%

Question: With `Cn1ccnc1CNC(=O)c1ccc(-c2ccc(-c3nc4cc(C(F)(F)F)ccc4[nH]3)s2)cc1` as the compound, how does the inhibition read?
Answer: 4.17%

Question: With `O=C(Nc1cccc(-c2cccc(-c3nc4cc(C(F)(F)F)ccc4[nH]3)c2)c1)c1cccnc1` as the compound, how does the inhibition read?
Answer: 0.56%

Question: Which inhibition does the source give for `Cc1cc(=O)c2cc(-c3ccc(OC(F)(F)F)cc3)ccc2[nH]1` here?
Answer: -2.2%

Question: For `O=C(Nc1cccc(-c2ccc(-c3nc4cc(C(F)(F)F)ccc4[nH]3)cc2)c1)c1csnn1`, which inhibition is on record?
Answer: 5.44%

Question: For `O=C(Nc1cc(Cl)ccc1-n1cncn1)C1(c2ccccc2)CC1`, which inhibition is on record?
Answer: 2.59%

Question: `COc1ccc(NC(=O)[C@H](CC(C)C)Nc2cc(C)nc(NCCc3cccs3)n2)cc1` was tested. Which inhibition did it give?
Answer: -2.08%

Question: With `C=CCN(c1ccc(OC)cc1)S(=O)(=O)c1ccc(Cl)c(C(=O)Nc2cccc(C#N)c2)c1` as the compound, how does the inhibition read?
Answer: -1.28%

Question: How did the inhibition turn out when `COc1ccc(C2CCN(CCCCNC(=O)c3ccc(NC(=O)c4ccc(Cl)cc4)cc3)CC2)c(C)c1` was run?
Answer: -0.79%

Question: With `N#Cc1ccc2c(c1)CCN(CCC1CCC(NC(=O)/C=C/c3ccc(Cl)c(Cl)c3)CC1)CC2` (stereo not given) as the compound, how does the inhibition read?
Answer: 9.87%

Question: Which inhibition does the source give for `Cc1nc(C)c(-c2ccc(S(=O)(=O)c3ccc(Cl)cc3)cc2)c(O)c1Cl` here?
Answer: 9.02%

Question: `CCCCCCCCCc1c(C)[nH]c2ccccc2c1=O` was tested. Which inhibition did it give?
Answer: -1.28%

Question: Which inhibition does the source give for `Cc1nc2nc(N)nc(N)c2c(C)c1Cc1ccccc1Br` here?
Answer: 7.5%

The compounds below were run against Hexose transporter 1 (Plasmodium falciparum) (UniProt O97467) (assay: ST_JUDE_LEISH: Cytotoxicity at 2uM final concentration against transgenic Leishmania Mexicana promastigotes LmPfHT that are glucose transport deficient and complemented with the Plasmodium falciparum hexose transporter. Activity is measured by DNA content using SYBR green in vitro).
Type: functional

Question: Which inhibition does the source give for `Cc1cc(NC(=O)Nc2ccc3nccc(N4CCN(C)CC4)c3c2)ccc1Br` here?
Answer: 1.48%

Question: `Cc1[nH]c(C)c(-c2ccc(-c3ccc(OC(F)(F)F)cc3)nc2)c(=O)c1Cl` was tested. Which inhibition did it give?
Answer: -0.29%

Question: For `CC(C)N1CCC(N(Cc2ccc(-c3ccc(C(F)(F)F)cc3)cc2)C(=O)Cn2c(SCc3cccc(F)c3F)cc(=O)c3c2CCC3)CC1`, which inhibition is on record?
Answer: -0.24%

Question: How did the inhibition turn out when `CC(C)(C)OC(=O)NCCc1cccc(-c2c[nH]c3ncc(-c4cccc(NS(C)(=O)=O)c4)cc23)c1` was run?
Answer: -2.71%

Question: For `Cc1cccc2nc(-c3ccc(-c4ccc(CNCCNC(=O)c5ccnn5C)cc4)cc3)[nH]c12`, which inhibition is on record?
Answer: 1.46%

Question: Which inhibition does the source give for `COc1ccc(Cc2c(C)nc3nc(N)nc(N)c3c2C)cc1OC` here?
Answer: 15%

Question: `NC(CC1CC(=O)N1CC(=O)O)C(=O)O` (stereo not given) was tested. Which inhibition did it give?
Answer: 7.82%

Question: For `O=C(/C=C/c1ccc(Cl)c(Cl)c1)NCCCCCN1CCC(NC(=O)Nc2ccc(Cl)cc2F)CC1`, which inhibition is on record?
Answer: 1.84%

Question: `CCN(CC)CCN(Cc1ccc(-c2ccc(C(F)(F)F)cc2)cc1)C(=O)Cn1cc(CCCCc2cccc(F)c2F)c(=O)c2ccccc21` was tested. Which inhibition did it give?
Answer: 6.93%

Question: `NC(=O)c1cccc(C(=O)Nc2cccc(-c3ccc(-c4nc5ccccc5[nH]4)s3)c2)c1` was tested. Which inhibition did it give?
Answer: 1.48%

Question: `COc1cc(Nc2ccnc3ccc(C(F)(F)F)cc23)cc(OC)c1OC` was tested. Which inhibition did it give?
Answer: 23.1%

Question: For `COc1cc(-c2cc(-c3ccc(OCCN(C)C)cc3)[nH]c2-c2ccncc2)ccc1Cl`, which inhibition is on record?
Answer: 0.72%

Question: `O=S(=O)(c1cccc(C(F)(F)F)c1)N1CCC(CO)(Cc2cccc(C(F)(F)F)c2)CC1` was tested. Which inhibition did it give?
Answer: 6.86%

Question: `FC(F)(F)c1cccc(C=NNc2nc3ccccc3[nH]2)c1` was tested. Which inhibition did it give?
Answer: 8.25%

Question: With `COC(=O)C(=O)c1c(-c2ccccc2)c(-c2ccc(OC)c(OC)c2)c2c3cc(OC)c(OC)cc3ccn12` as the compound, how does the inhibition read?
Answer: 10.2%

Question: Which inhibition does the source give for `CN(C)CCOc1cc(O)c2c(c1)OC(C)(C)C=C2c1cccs1` here?
Answer: -1.11%

Question: For `CCOc1ccc(-c2nonc2NC(=O)c2ccccc2)cc1OCC`, which inhibition is on record?
Answer: 2.09%

Question: For `CCNc1cc(C(=O)N[C@@H](Cc2ccccc2)[C@H](O)CNC2(CC)CC2)cc(N2CCCCS2(=O)=O)c1`, which inhibition is on record?
Answer: 2.01%

Question: For `CC(C)c1ccc(NC(=O)c2ccc(C(=O)NC3CCN(Cc4ccccc4)CC3)cc2)cc1`, which inhibition is on record?
Answer: 2.91%

Question: With `COc1ccc2[nH]cc(C3CCN(CCCCNC(=O)c4ccc(NC(=O)c5ccc(Cl)cc5)cc4)CC3)c2c1` as the compound, how does the inhibition read?
Answer: 4.04%

Question: `CN1CCN(c2ccnc3ccc(NC(=O)Nc4cccc5ccccc45)cc23)CC1` was tested. Which inhibition did it give?
Answer: -0.09%

Question: How did the inhibition turn out when `O=C(/C=C/c1ccc(-c2ccccc2)cc1)NCCCCCN1CCC(c2c[nH]c3ccccc23)CC1` was run?
Answer: 4.35%

Question: How did the inhibition turn out when `CCOC(=O)C(NC(=O)c1ccc([N+](=O)[O-])o1)C(C)C` (stereo not given) was run?
Answer: -1.51%

Question: For `O=[N+]([O-])c1cccc(NC(=S)N2CCCN(Cc3ccc(F)cc3F)CC2)c1`, which inhibition is on record?
Answer: 1%

Question: `CC(C)(C)OC(=O)N[C@@H](CS(=O)(=O)CCNC(=N)COCc1ccccc1)C(=O)OC(C)(C)C` was tested. Which inhibition did it give?
Answer: 6.29%

Question: `CN(C)CCNCc1ccc(-c2cccc(-c3nc4ccccc4[nH]3)c2)cc1` was tested. Which inhibition did it give?
Answer: 8.93%

Question: For `O=C(CSc1ccccn1)Nc1c(F)cccc1F`, which inhibition is on record?
Answer: 3.5%

Question: Which inhibition does the source give for `O=C(/C=C/c1ccc(Cl)c(Cl)c1)NCCCCN1CCCN(C(=O)Nc2ccc(C(F)(F)F)cc2)CC1` here?
Answer: 4.68%

Question: `Cn1ccnc1CNC(=O)c1ccc(-c2ccc(-c3nc4cc(C(F)(F)F)ccc4[nH]3)s2)cc1` was tested. Which inhibition did it give?
Answer: 3.3%

Question: Which inhibition does the source give for `O=C(Nc1cccc(-c2cccc(-c3nc4cc(C(F)(F)F)ccc4[nH]3)c2)c1)c1cccnc1` here?
Answer: 0.29%

Question: How did the inhibition turn out when `Cc1cc(=O)c2cc(-c3ccc(OC(F)(F)F)cc3)ccc2[nH]1` was run?
Answer: 0.49%

Question: `O=C(Nc1cccc(-c2ccc(-c3nc4cc(C(F)(F)F)ccc4[nH]3)cc2)c1)c1csnn1` was tested. Which inhibition did it give?
Answer: 8%

Question: Which inhibition does the source give for `O=C(Nc1cc(Cl)ccc1-n1cncn1)C1(c2ccccc2)CC1` here?
Answer: 6.43%

Question: `COc1ccc(NC(=O)[C@H](CC(C)C)Nc2cc(C)nc(NCCc3cccs3)n2)cc1` was tested. Which inhibition did it give?
Answer: 1.29%

Question: How did the inhibition turn out when `C=CCN(c1ccc(OC)cc1)S(=O)(=O)c1ccc(Cl)c(C(=O)Nc2cccc(C#N)c2)c1` was run?
Answer: 4.89%

Question: `COc1ccc(C2CCN(CCCCNC(=O)c3ccc(NC(=O)c4ccc(Cl)cc4)cc3)CC2)c(C)c1` was tested. Which inhibition did it give?
Answer: -0.57%

Question: How did the inhibition turn out when `N#Cc1ccc2c(c1)CCN(CCC1CCC(NC(=O)/C=C/c3ccc(Cl)c(Cl)c3)CC1)CC2` (stereo not given) was run?
Answer: 13.1%

Question: How did the inhibition turn out when `Cc1nc(C)c(-c2ccc(S(=O)(=O)c3ccc(Cl)cc3)cc2)c(O)c1Cl` was run?
Answer: 5.86%

Question: How did the inhibition turn out when `CCCCCCCCCc1c(C)[nH]c2ccccc2c1=O` was run?
Answer: 2.65%

Question: `Cc1nc2nc(N)nc(N)c2c(C)c1Cc1ccccc1Br` was tested. Which inhibition did it give?
Answer: 14.9%
